The inhibition is the change of the read-out against control, counted positive when it falls.

The text below walks through data of PubChem BioAssay.

Experiment [1] in a line: inhibitors of TNFa-induced NFkB p65 translocation, primary screen, imaging, HUVEC, MLSMR starter and 10KST1 sets (AID 438;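 active = inhibition above 20% together with a positive visual image hit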;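 note: compound added about 3h40 before a 20 min TNFalpha stimulation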;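 for inhibition: signal is the nuclear over cytoplasmic p65 intensity ratio per well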). The note with it: HUVEC TNFa-induced p65 nuclear translocation; cell count: measured here: nuclei count (cytotoxicity indicator), at 2.08 µM; inhibition: at 2 µM, stronger effect = higher value, 0% TNFa-plus-vehicle, 100% no-TNFa wells.
Experiment [2] can be described thus: reduction of polyQ htt aggregates in cells – imaging, exon1htt(103Q)mCFP cells, high-content imaging, primary screen (AID 483;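 active = visual image review flags a hit and inhibition of aggregation exceeds 20%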;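 note: compound exposure lasted 3 days before fixation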;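 for nuclei count: percent of the per-plate median nuclei count of sample wells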). The note with it: exon1htt(103Q)mCFP cell line, aggregate imaging, at 2 µM; inhibition of aggregation: stronger effect = higher value; nuclei count: measured here: cell count, toxicity.
Experiment [3] is described as follows: endothelial E-selectin expression blockers – imaging, HUVEC, immunofluorescence, MLSMR starter and 10KST1 sets, primary screen (AID 487).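 For inhibition: signal is fraction of cell area covered by stained E-selectin grains.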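 For nuclei count: 100% = median nuclei count of all wells on the same plate.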 The following applies: HUVEC TNFalpha-induced E-selectin immunofluorescence imaging, at 2 µM; inhibition: stronger effect = higher value; nuclei count: measured here: cell number, toxicity.
Experiment [4] has as its target Voltage-gated potassium channel subunit beta-2 (Rattus norvegicus) (UniProt P62483). The experiment can be described thus: inhibitors of rat Kvbeta2 reductase activity – biochemical, NADPH fluorescence, primary screen (AID 622;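 active = fluorescence slope higher than the sample average by over 3 SD, cut at about -0.22 in these data, passing the limit was not always enough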;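 note: slope of raw intensity against log time taken from 70 to 1610 s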). The note with it: recombinant KvBeta, 4-cyanobenzaldehyde reduction, at 10 µM, stronger effect = higher value.
For experiment [5] the target is unchanged. The experiment can be described thus: enhancers of rat Kvbeta2 NADPH turnover – biochemical, NADPH fluorescence, primary screen (AID 623;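 active = NADPH fluorescence slope more negative than the mean of all samples by about 3 SD, 99.7% confidence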;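 note: fluorescence intensity change per second fitted from 20 to 320 s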). The note with it: Recombinant KvBeta, NADPH fluorescence decrease slope, 10 min; at 10 µM; stronger effect = lower value.
In experiment [6] the target is Alpha-2C adrenergic receptor (Homo sapiens) (UniProt P18825). The experiment can be described thus: compounds altering alpha2C-coupled GIRK flux – cell-based, HEK293 alpha2C/GIRK1/2, thallium flux, primary screen (AID 624;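 active = fluorescence slope after compound addition differing from the mean of all screened samples at 99.7% confidence, in either direction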;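 note: slope of fluorescence ratio to pre-addition baseline per second over 15 to 24 s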). The note with it: thallium flux BTC fluorescence, at 10 µM, actives lie on both sides.
Sequence of Alpha-2C adrenergic receptor (Homo sapiens) (P18825 whole entry, looked up): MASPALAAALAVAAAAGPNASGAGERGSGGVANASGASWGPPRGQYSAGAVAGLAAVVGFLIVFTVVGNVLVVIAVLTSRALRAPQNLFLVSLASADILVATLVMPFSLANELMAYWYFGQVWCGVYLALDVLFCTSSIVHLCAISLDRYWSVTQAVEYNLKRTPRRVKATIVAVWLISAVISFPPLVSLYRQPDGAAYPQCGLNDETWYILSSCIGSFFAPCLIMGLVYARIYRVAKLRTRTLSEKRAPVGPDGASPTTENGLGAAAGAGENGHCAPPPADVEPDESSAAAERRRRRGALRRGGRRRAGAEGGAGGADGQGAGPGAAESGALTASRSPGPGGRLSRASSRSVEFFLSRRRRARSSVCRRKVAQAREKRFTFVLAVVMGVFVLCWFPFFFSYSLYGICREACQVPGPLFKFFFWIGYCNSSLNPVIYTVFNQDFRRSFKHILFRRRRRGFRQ
The nature of experiment [7]: blockers of RIG-like receptor reporter activation – cell-based, Sendai virus stimulus, luciferase, 10K MLSCN set, TLR/RLR signaling modifier project, primary screen (AID 602276;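 active = inhibition at or above 50% at 10 µM; inactive = inhibition below 50%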;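 note: firefly luciferase from ISG56 promoter only with Renilla not read in this screen; 0% = Sendai virus plus DMSO and 100% = medium plus DMSO without virus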). The note with it: HEK293 RL24 IRF3 luciferase reporter, at 10 µM, stronger effect = higher value. (A reporter such as luciferase makes a cellular process visible.)
A short description of experiment [8]: TLR3 IRF3 reporter activation blockers – cell-based, poly I:C stimulus, luciferase, 10K MLSCN set, primary screen (AID 602277;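 active = inhibition of the reporter signal at or above 50%; inactive = inhibition below 50%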). The following applies: HEK293-TLR3 RL24 IRF3 luciferase reporter, at 10 µM, stronger effect = higher value.

SMILES strings stand for the structures. Calls of active or inactive are those of the source.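 Rule for the calls, unless noted: active = visually confirmed hit in the image check and inhibition above 20%; inconclusive = visually confirmed hit but inhibition not above 20%; inactive = no visual hit in the image check.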

Sequence of Voltage-gated potassium channel subunit beta-2 (Rattus norvegicus) (P62483 whole entry, looked up): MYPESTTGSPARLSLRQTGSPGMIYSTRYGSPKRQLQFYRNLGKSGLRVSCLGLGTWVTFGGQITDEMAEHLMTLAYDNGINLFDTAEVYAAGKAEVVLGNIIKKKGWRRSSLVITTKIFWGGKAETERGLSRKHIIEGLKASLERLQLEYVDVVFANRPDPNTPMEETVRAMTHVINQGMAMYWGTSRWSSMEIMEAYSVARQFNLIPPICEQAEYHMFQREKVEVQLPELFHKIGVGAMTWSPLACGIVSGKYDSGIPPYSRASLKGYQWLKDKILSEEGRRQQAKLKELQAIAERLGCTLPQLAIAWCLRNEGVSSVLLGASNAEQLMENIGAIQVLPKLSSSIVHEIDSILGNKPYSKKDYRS

Turning to `CCc1ccc(CN(C)CCc2ccccn2)cc1`, the cell count in experiment [1] is 590. For the same compound, the inhibition in experiment [1] was -7.7% (inactive); in experiment [3], -61.6% (inactive); in experiment [7], 5.44% (inactive); in experiment [8], 7.65% (inactive). Moreover, the inhibition of aggregation in experiment [2] was 7.2% (inactive). Also, the nuclei count in experiment [2] is 108%; in experiment [3], 94%. In addition, the fluorescence slope in experiment [4] was -0.482 (inactive). Also, the NADPH fluorescence slope in experiment [5] was -0.000258 (inactive). The slope in experiment [6] was 0.00499 (inactive).

As for `CCc1nc(NCCCN2CCOCC2)c2oc3ccccc3c2n1`, the cell count in experiment [1] was determined as 573. For the same compound, the inhibition in experiment [1] was -4.4% (inactive); in experiment [3] it was -55.2% (inactive); in experiment [7] it was 17.6% (inactive); in experiment [8] it was 25.2% (inactive). In addition, the inhibition of aggregation in experiment [2] was -12.6% (inactive). Moreover, the nuclei count in experiment [2] was found to be 106%; in experiment [3] it was 103%. Also, in experiment [4], the fluorescence slope was -0.465 (inactive). In experiment [5], the NADPH fluorescence slope was -3.3e-05 (inactive). Moreover, the slope in experiment [6] is 0.00535 (inactive).

Turning to `CN(C)S(=O)(=O)c1ccc(/C(O)=C2/C(=O)C(=O)N(CCN3CCCCC3)C2c2cccnc2)cc1` (centres undefined), in experiment [1], the cell count was 391. Also, the inhibition in experiment [1] was 5.5% (inactive); in experiment [3] it was -68.5% (inactive); in experiment [7], -17.9% (inactive); in experiment [8], -24% (inactive). The inhibition of aggregation in experiment [2] is 5.7% (inactive). In addition, the nuclei count in experiment [2] stood at 88.2%; in experiment [3] it was 113%. In experiment [4], the fluorescence slope was -0.396 (inactive). Moreover, the NADPH fluorescence slope in experiment [5] is 2e-05 (inactive). The slope in experiment [6] is 0.00576 (inactive).

As to `CC(C)(C)NC(=O)CSc1nnc(-c2ccccn2)n1-c1ccccc1`, the cell count in experiment [1] was determined as 588. Further, the inhibition was -10.6% (inactive) in experiment [1], -36.6% (inactive) in experiment [3], -7.01% (inactive) in experiment [7] and 26.8% (inactive) in experiment [8]. The inhibition of aggregation in experiment [2] is -12.9% (inactive). Besides, the nuclei count in experiment [2] is 86.7%; in experiment [3] it was 122%. The fluorescence slope in experiment [4] is -0.587 (inactive). The NADPH fluorescence slope in experiment [5] was -2e-05 (inactive). In addition, in experiment [6], the slope is 0.00702 (inactive).

Take `O=C(CCS(=O)(=O)c1cccc2nonc12)Nc1cccc2c1CCCC2`: the cell count in experiment [1] was found to be 500. Besides, the inhibition was -1.9% (inactive) in experiment [1], -14% (inactive) in experiment [3], -1.97% (inactive) in experiment [7] and 5.02% (inactive) in experiment [8]. Further, in experiment [2], the inhibition of aggregation was -20.7% (inactive). The values for the nuclei count in experiment [2] and in experiment [3] were 109% and 114%, respectively. In experiment [4], the fluorescence slope was -0.547 (inactive). Further, the NADPH fluorescence slope in experiment [5] is 1.6e-05 (inactive). For the same compound, the slope in experiment [6] was 0.00573 (inactive).

Take `CCc1cc(C(=O)OC)c(NC(=O)CCC(=O)O)s1`: in experiment [1], the cell count came out at 719. The inhibition in experiment [1] is -5.2% (inactive); in experiment [3], -24% (inactive); in experiment [7], -0.441% (inactive); in experiment [8] it was 97.6% (active). Moreover, in experiment [2], the inhibition of aggregation is 3.9% (inactive). Further, the nuclei count came to 117% in experiment [2] and 106% in experiment [3]. Moreover, in experiment [4], the fluorescence slope is -0.392 (inactive). In addition, in experiment [5], the NADPH fluorescence slope is 3.6e-05 (inactive). In addition, the slope in experiment [6] was 0.0103 (inactive).

Consider `O=C(CCCn1c(=O)c2sccc2n(Cc2cc(=O)n3ccccc3n2)c1=O)NCc1ccco1`, for which the cell count in experiment [1] was 729. Besides, the inhibition in experiment [1] is -2.9% (inactive); in experiment [3], -67.8% (inactive); in experiment [7], -12.7% (inactive); in experiment [8], -8.56% (inactive). Moreover, the inhibition of aggregation in experiment [2] was -3.9% (inactive). Further, the nuclei count came out at 106% in experiment [2] and 116% in experiment [3]. Besides, the fluorescence slope in experiment [4] is -0.575 (inactive). In addition, in experiment [5], the NADPH fluorescence slope was 3.3e-07 (inactive). Moreover, the slope in experiment [6] was 0.0069 (inactive).

In the case of `Cc1ccc(/C=c2\s/c(=C(/C#N)C(=O)N3CCCC3)n(Cc3ccco3)c2=O)s1`, the cell count in experiment [1] amounted to 627. For the same compound, the inhibition in experiment [1] was 2.8% (inactive); in experiment [3], -28.1% (inactive); in experiment [7], 16.4% (inactive); in experiment [8], -21.1% (inactive). Moreover, the inhibition of aggregation in experiment [2] is -17.3% (inactive). The nuclei count came out at 101% in experiment [2] and 136% in experiment [3]. Moreover, the fluorescence slope in experiment [4] is -0.59 (inactive). In addition, the NADPH fluorescence slope in experiment [5] was 2e-05 (inactive). Besides, the slope in experiment [6] was 0.00315 (inactive).

`COc1ccc(C(=O)NCc2nnc(SCC(=O)Nc3cc(C)cc(C)c3)o2)cc1OC`: the cell count in experiment [1] turned out to be 611. Moreover, the inhibition in experiment [1] was -14.4% (inactive); in experiment [3], -100% (inactive); in experiment [7], 9% (inactive); in experiment [8], 9.85% (inactive). The inhibition of aggregation in experiment [2] is 14% (inactive). Further, the nuclei count in experiment [2] came out at 76.5%; in experiment [3] it was 115%. Besides, the fluorescence slope in experiment [4] was -0.272 (inactive). In experiment [5], the NADPH fluorescence slope was -1e-05 (inactive). Also, the slope in experiment [6] was 0.00582 (inactive).

For the compound `O=C(c1ccncc1)N1CCN(C(=O)c2cccs2)CC1`, the cell count in experiment [1] worked out at 454. Further, the inhibition is -3.3% (inactive) in experiment [1], 0.5% (inactive) in experiment [3], 12.1% (inactive) in experiment [7] and 14.2% (inactive) in experiment [8]. Also, in experiment [2], the inhibition of aggregation was 1.6% (inactive). Also, the nuclei count in experiment [2] was determined as 110%; in experiment [3], 106%. Moreover, the fluorescence slope in experiment [4] is -0.459 (inactive). Further, in experiment [5], the NADPH fluorescence slope was -3e-05 (inactive). In addition, in experiment [6], the slope is 0.00631 (inactive).

With `Cc1ccc(NC(=O)CCN2CCc3ccccc3C2)cc1`, the cell count in experiment [1] was found to be 820. For the same compound, the inhibition is -9.6% (inactive) in experiment [1], -44.8% (inactive) in experiment [3], 5.12% (inactive) in experiment [7] and 24.7% (inactive) in experiment [8]. Moreover, in experiment [2], the inhibition of aggregation was -13.1% (inactive). Also, the nuclei count in experiment [2] is 86.9%; in experiment [3] it was 113%. Besides, the fluorescence slope in experiment [4] was -0.463 (inactive). Besides, the NADPH fluorescence slope in experiment [5] was -0.000317 (inactive). Besides, in experiment [6], the slope was 0.00467 (inactive).

Take `CC(=O)OCCNc1cc(N2CCN(C)CC2)c2noc3c2c1C(=O)c1ccccc1-3`: the cell count in experiment [1] amounted to 746. Also, the inhibition in experiment [1] was 1.6% (inactive); in experiment [3], -15.4% (inactive); in experiment [7], 27.6% (inactive); in experiment [8] it was 21.4% (inactive). Besides, in experiment [2], the inhibition of aggregation is -43.5% (inactive). For the same compound, the nuclei count was 114% in experiment [2] and 111% in experiment [3]. The fluorescence slope in experiment [4] is -0.58 (inactive). The NADPH fluorescence slope in experiment [5] was -2.8e-05 (inactive). Moreover, the slope in experiment [6] is 0.00388 (inactive).

Consider `Cc1coc2cc3oc(=O)c4c(c3cc12)CCC4`, for which the cell count in experiment [1] was 714. For the same compound, the inhibition in experiment [1] is 6.7% (inactive); in experiment [3] it was -48.2% (inactive); in experiment [7] it was -1.57% (inactive); in experiment [8] it was -5.8% (inactive). In addition, the inhibition of aggregation in experiment [2] is -13.1% (inactive). The nuclei count in experiment [2] is 59.7%; in experiment [3], 135%. Besides, in experiment [4], the fluorescence slope is -0.566 (inactive). Further, in experiment [5], the NADPH fluorescence slope was -1.8e-05 (inactive). The slope in experiment [6] is 0.00717 (inactive).

As to `COC(=O)c1sc2ccccc2c1NC(=O)c1cccs1`, the cell count in experiment [1] amounted to 729. Further, the inhibition in experiment [1] was 16.4% (inactive); in experiment [3] it was 1.4% (inactive); in experiment [7], -16.8% (inactive); in experiment [8], -27.9% (inactive). Also, the inhibition of aggregation in experiment [2] was 21.4% (inactive). Also, the values for the nuclei count in experiment [2] and in experiment [3] were 101% and 99.1%, respectively. The fluorescence slope in experiment [4] was -0.551 (inactive). Moreover, in experiment [5], the NADPH fluorescence slope is -2.2e-05 (inactive). For the same compound, in experiment [6], the slope was 0.00536 (inactive).
